DRD3 antagonist: qHTS of D3 Dopamine Receptor Antagonist: qHTS; max response, negative = inhibition, %; D(3) dopamine receptor (Homo sapiens), P35462; D3R cells, DiscoveRx beta-arrestin luminescence, antagonist mode; active compounds read low; 360,000 tested, 2.5% active; AID 652054, 2013; in the data active = max response below about -50%; inconclusive = no clear call, values can overlap the other calls; note: % is set by controls: 0 for no effect and ±100 for the full control effect
Target sequence (P35462 whole entry, looked up): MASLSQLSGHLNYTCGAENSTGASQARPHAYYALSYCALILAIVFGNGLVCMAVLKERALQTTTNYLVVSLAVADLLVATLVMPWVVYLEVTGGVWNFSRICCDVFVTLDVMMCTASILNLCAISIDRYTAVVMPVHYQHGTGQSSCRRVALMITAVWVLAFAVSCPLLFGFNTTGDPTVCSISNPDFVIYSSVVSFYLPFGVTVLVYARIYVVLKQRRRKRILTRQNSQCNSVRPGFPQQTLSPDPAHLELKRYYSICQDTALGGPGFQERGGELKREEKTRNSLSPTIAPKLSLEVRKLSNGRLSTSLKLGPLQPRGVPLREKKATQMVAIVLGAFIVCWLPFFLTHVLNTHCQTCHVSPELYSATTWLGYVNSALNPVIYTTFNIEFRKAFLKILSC
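Cells expressing the human receptor were seeded at 1500 cells/well, incubated overnight at 37 degrees C in 5% CO2, then exposed to library compounds with dopamine controls for 90 minutes at 37 degrees C before luminescent detection.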
DRD3 agonist: qHTS of D3 Dopamine Receptor Agonist: qHTS | D3R DiscoveRx beta-arrestin cells, luminescence, 90 min | 410,000 tested, 0.58% active | AID 652048, 2013 | max activation, %; in the data active = max activation above about 30%; note: 0% is about no effect
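Agonist mode: compounds and dopamine controls were applied to plated cells for 90 min at 37 degrees C after an overnight attachment at 1500 cells/well. Luminescent read-out followed 30 - 60 minutes at room temperature with DiscoveRx detection reagent.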
GLP1R inv ag: qHTS of GLP-1 Receptor Inverse Agonists (Inhibition Mode) | Glucagon-like peptide 1 receptor (Homo sapiens), P43220 | HEK293 GLP-1R CRE-luciferase, luminescence, 24 h; GLP-1R form is constitutively active | Potency, µM (top dose mostly 38.3 µM), for the others: top-dose activity change, negative = inhibition, actives largely listed as inhibitors | 410,000 tested, 1.6% active | AID 624417, 2012; note: potency is the fitted concentration of half-maximal effect; % is set by controls: 0 for no effect and ±100 for the full control effect; nearly all actives have a fitted effect of over 55% in size
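Inverse agonists were sought by their lowering of basal cAMP reporter luciferase output in HEK293 cells stably carrying constitutively active human GLP-1R, after 24 h compound treatment.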
GLP-1R agonist: qHTS of GLP-1 Receptor Agonists; Glucagon-like peptide 1 receptor (Homo sapiens), P43220; HEK293 GLP-1R CRE-luciferase, luminescence, 4-6 h; cells express a hypersensitive GLP-1R form; Potency, µM (highest dose often 45.6 µM), for the others: at the highest dose activation, hits mostly activators; 380,000 tested, 0.007% active; AID 624172, 2012; note: potency is the fitted concentration of half-maximal effect; % of control where 0% means no effect
Numbers without * were called inactive. Rows were chosen to be rich in hits. Some 4.3% of all compounds tested hit in one or more screens of this group. Unless noted, calls come from the whole dose curve; as a rule, active = well fitted curve in the direction sought with a large enough effect; inconclusive = small, poorly fitted or top-dose-only effect, or another doubt; inactive = no such curve, though single readings can be large; an effect the other way counts as inactive or inconclusive.

How did CCOC(=O)c1c(C)[nH]c(C)c1S(=O)(=O)N1CCC(C(=O)NCc2ccccc2Cl)CC1 do in these assays?
DRD3 agonist: -3; GLP1R inv ag: 12%

Results for O=C(Cc1ccccc1)N[C@@H]1c2ccccc2CC[C@@H]1OCc1ccccc1 ?
DRD3 antagonist: -90*; DRD3 agonist: -20; GLP1R inv ag: 3%; GLP-1R agonist: 10%

Results for COc1ccc(C(=O)Nc2cc(S(=O)(=O)c3ccc(Cl)cc3)c(O)c(C)c2C)cc1 ?
DRD3 agonist: -15; GLP1R inv ag: inconclusive; GLP-1R agonist: 1%

How did Cc1cccc(CC2C(=O)Nc3ccccc32)c1 (configuration not stated) do in these assays?
DRD3 agonist: 0; GLP1R inv ag: 19%

How did CCc1cccc(C)c1NC(=O)c1cc(S(=O)(=O)N(C)Cc2ccccc2)ccc1F do in these assays?
DRD3 agonist: -21; GLP1R inv ag: inconclusive

What do the screens show for `CC(=O)c1ccc(OC2(C)CCN(CCOc3ccc(C)cc3)C2)cc1` (configuration not stated)?
DRD3 antagonist: -18; DRD3 agonist: 48*; GLP1R inv ag: -15%; GLP-1R agonist: 13%

Results for Fc1ccc(C2=CC(c3ccc(F)cc3)n3c(nc4ccccc43)N2)cc1 (configuration not stated) ?
DRD3 agonist: -12; GLP1R inv ag: inconclusive

Results for COc1ccc(OCC(=O)c2c(O)c3ccccc3oc2=O)cc1 ?
DRD3 antagonist: -114*; DRD3 agonist: 14; GLP1R inv ag: 0%; GLP-1R agonist: -8%

Results for O=C(c1ccc(N2CCCCC2)c([N+](=O)[O-])c1)N1CCOCC1 ?
DRD3 antagonist: 7; DRD3 agonist: 4; GLP1R inv ag: 0%; GLP-1R agonist: 5%

How did O=C(NC1CC(=O)N(c2ccc(F)cc2)C1)c1ccc(S(=O)(=O)N2CCOCC2)cc1 (configuration not stated) do in these assays?
DRD3 agonist: -2; GLP1R inv ag: 9%

What do the screens show for `Oc1ccc(CN2CCN(Cc3ccccc3)CC2)c2cccnc12`?
DRD3 antagonist: -58*; DRD3 agonist: -16; GLP1R inv ag: inconclusive; GLP-1R agonist: 2%

How did Cc1noc(C)c1COC(=O)c1cccc(S(=O)(=O)N2CCOCC2)c1 do in these assays?
DRD3 antagonist: 0; DRD3 agonist: -6; GLP1R inv ag: 2%; GLP-1R agonist: 25%

What do the screens show for `CCOC(=O)C(=CNc1ccc(C(F)(F)F)cc1Cl)C(=O)OCC`?
DRD3 antagonist: 19; DRD3 agonist: 28; GLP1R inv ag: 38%; GLP-1R agonist: 7%

Results for COc1cccc(/C=N/NC(N)=S)c1OCc1ccccc1Cl ?
DRD3 antagonist: -22; DRD3 agonist: -5; GLP1R inv ag: 11µM*; GLP-1R agonist: 10%

What do the screens show for `COc1ccc(N2CCN(CCCn3c(=S)[nH]c4ccccc4c3=O)CC2)cc1`?
DRD3 antagonist: -75*; DRD3 agonist: -3; GLP1R inv ag: 8%; GLP-1R agonist: -4%

How did Cn1c(N)c(C(=O)COC(=O)c2cc(C3CC3)nc3ccccc23)c(=O)n(Cc2ccccc2)c1=O do in these assays?
DRD3 antagonist: 3; DRD3 agonist: 36*; GLP1R inv ag: inconclusive; GLP-1R agonist: 5%

How did CCn1ccnc1CN(C)Cc1cn(-c2cccc(C)c2)nc1-c1cccc(F)c1 do in these assays?
DRD3 antagonist: 0; DRD3 agonist: 4; GLP1R inv ag: 13µM*; GLP-1R agonist: -3%

What do the screens show for `CN(C)CCCN(C(=O)CCc1ccccc1)c1nc2ccc(Cl)cc2s1`?
DRD3 antagonist: -17; DRD3 agonist: -35; GLP1R inv ag: 3.5µM*; GLP-1R agonist: 0%

How did COC(=O)C1=C(C)N(Cc2ccccc2)C(=O)N[C@H]1c1cccs1 do in these assays?
DRD3 antagonist: -55*; DRD3 agonist: -5; GLP1R inv ag: -26%; GLP-1R agonist: 11%

How did COc1ccc(-n2nc(C(=O)N3CCCC(C)C3)c3c4ccccc4n(C)c3c2=O)cc1Cl (configuration not stated) do in these assays?
DRD3 agonist: 1; GLP1R inv ag: -2%

What do the screens show for `CCN1CCc2c(C#N)c(N3CCOCC3)nc(N3CCOCC3)c2C1`?
DRD3 antagonist: 17; DRD3 agonist: -2; GLP1R inv ag: -2%; GLP-1R agonist: -6%

How did COC(=O)CCSc1nc2sc3c(c2c(=O)n1Cc1ccccc1)CCC(C(C)(C)C)C3 (configuration not stated) do in these assays?
DRD3 agonist: 1; GLP1R inv ag: -24%

Results for Cc1cc(Cl)ccc1OCCCC(=O)N1CCN(S(=O)(=O)c2ccccc2)CC1 ?
DRD3 antagonist: 9; DRD3 agonist: 4; GLP1R inv ag: 10µM*; GLP-1R agonist: 3%

What do the screens show for `CCN(CC)C(C(=O)Nc1ccc(C(C)C)cc1)c1ccc2c(c1)OCO2` (configuration not stated)?
DRD3 antagonist: -54*; DRD3 agonist: 1; GLP1R inv ag: 7.1µM*; GLP-1R agonist: 0%

What do the screens show for `O=C(NC1CC2CCC(C1)N2Cc1ccco1)c1ccccc1` (configuration not stated)?
DRD3 antagonist: -69*; DRD3 agonist: -3; GLP1R inv ag: 6%; GLP-1R agonist: -9%

Results for CCOC(=O)C1CCCN(S(=O)(=O)c2cc(-c3onc(C)c3C)ccc2OC)C1 (configuration not stated) ?
DRD3 agonist: 13; GLP1R inv ag: -9%

Results for O=C(NCc1ccc2c(c1)OCO2)c1c(-c2ccccc2)sc2ccccc12 ?
DRD3 antagonist: 47; DRD3 agonist: 67*; GLP1R inv ag: 9%; GLP-1R agonist: 6%

Results for Cc1ccc2c(CC(=O)Nc3ccc(S(=O)(=O)N4CCCCC4C)cc3)coc2c1 (configuration not stated) ?
DRD3 agonist: 1; GLP1R inv ag: 11µM*

How did O=C(c1cccc(NS(=O)(=O)c2ccc(F)c(F)c2)c1)N1CCN(C(c2ccccc2)c2ccccc2)CC1 do in these assays?
DRD3 antagonist: 22; DRD3 agonist: -2; GLP1R inv ag: 4µM*; GLP-1R agonist: -7%

Results for Cc1ccc(C)c(NC(=O)CSc2nnc(-c3ccncc3)n2N)c1 ?
DRD3 antagonist: -70*; DRD3 agonist: -3; GLP1R inv ag: 3%; GLP-1R agonist: -6%

How did COc1ccc(/C=C2\OC(=O)c3c(OC)cccc32)cc1OC do in these assays?
DRD3 antagonist: 25; DRD3 agonist: 8; GLP1R inv ag: 208%; GLP-1R agonist: 5µM*

What do the screens show for `O=C(c1cc2cc(F)ccc2[nH]1)N1CCN(Cc2ccc3c(c2)OCO3)CC1`?
DRD3 antagonist: -86*; DRD3 agonist: -13; GLP1R inv ag: -63%; GLP-1R agonist: 0%

Results for COc1cc(/C=C2/N=C(C3CCCCC3)OC2=O)cc(OC)c1OC ?
DRD3 antagonist: -69*; DRD3 agonist: -4; GLP1R inv ag: 0%; GLP-1R agonist: 2%

What do the screens show for `CCOCCCn1c(SCC(=O)Nc2ccc(C(C)C)cc2)nc2c(sc3ccccc32)c1=O`?
DRD3 agonist: -10; GLP1R inv ag: 2%

Bioassay records from PubChem.
